# According to ChEMBL document CHEMBL1201862, “PubChem BioAssay data set” (2004):
# In all, about 220,000 compounds went through this assay and about 16,000 (7.3%) were called active. Another 25% or so got no clear call; they are omitted. This is one part of a sample in which actives are shown more often than they occur. No cut-off for these calls is given here.
# Target: T1, Aldehyde dehydrogenase 1A1 (Homo sapiens) (UniProt P00352)
# T1 sequence (whole entry): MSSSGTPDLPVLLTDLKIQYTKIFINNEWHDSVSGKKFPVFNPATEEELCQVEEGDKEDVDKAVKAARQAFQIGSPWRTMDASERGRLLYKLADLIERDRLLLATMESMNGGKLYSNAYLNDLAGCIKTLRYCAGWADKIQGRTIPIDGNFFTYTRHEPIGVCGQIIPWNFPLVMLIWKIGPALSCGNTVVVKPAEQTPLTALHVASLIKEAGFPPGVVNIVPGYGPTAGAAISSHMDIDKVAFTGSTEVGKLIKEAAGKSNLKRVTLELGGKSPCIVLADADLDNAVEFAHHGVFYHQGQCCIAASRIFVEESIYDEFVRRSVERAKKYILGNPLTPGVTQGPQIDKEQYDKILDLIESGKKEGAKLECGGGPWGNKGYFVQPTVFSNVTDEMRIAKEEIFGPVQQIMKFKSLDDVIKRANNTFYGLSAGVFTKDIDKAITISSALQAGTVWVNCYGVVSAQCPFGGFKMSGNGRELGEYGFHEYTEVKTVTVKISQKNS
# Test: qHTS Assay for Inhibitors of Aldehyde Dehydrogenase 1 (ALDH1A1). [Related pubchem assays: 1030 (qHTS Validation Assay for Inhibitors of aldehyde dehydrogenase 1 (ALDH1A1))]
# Format: functional
row,Structure (SMILES),Potency
1,N#CC1=C(N)Oc2c(oc(CO)cc2=O)C12C(=O)Nc1ccc(Cl)cc12 (centres undefined),inactive
2,COc1ccc(N2CC(C(=O)OCC(=O)c3cccc(OC)c3)CC2=O)cc1 (centres undefined),224 µM (active)
3,O=C(Cn1c2ccccc2c(=O)c2cc([N+](=O)[O-])ccc21)Nc1ccccc1Cl,inactive
4,O=C(c1no[n+]([O-])c1C(=O)c1csc2ccccc12)c1csc2ccccc12,3.55 µM (active)
5,C[C@@H]1C[C@H]2[C@@H]3C[C@H](F)C4=CC(=O)C=C[C@]4(C)[C@@]3(F)[C@@H](O)C[C@]2(C)[C@@]1(O)C(=O)CO,inactive
6,O=C(N/N=C/c1ccc2c(c1)OCO2)c1ccc(Br)o1,inactive
7,O=C(O)c1ccc2c(c1)CC(c1ccccc1)OC2=O (centres undefined),inactive
8,CC(C)C1SC(N/N=C/c2ccco2)=NC1=O (centres undefined),200 µM (active)
9,CCOC(=O)N1CCN(c2nc3ccccc3nc2C(C#N)C(=O)NCCc2ccccc2)CC1 (centres undefined),398 µM (active)
10,CC(C(=O)NN=C(c1ccccc1)c1ccccc1)N1CCCC1 (centres undefined),inactive
11,CCc1ccc(Oc2coc3cc(OCC(=O)Nc4cc(C)ccc4C)ccc3c2=O)cc1,inactive
12,CCOC(=O)CN1C(=O)N[C@@H](c2cccc(C(F)(F)F)c2)C(C(=O)OC)=C1C,inactive
13,O=C(/C=C/c1ccc(Cl)cc1)c1cccs1,12.6 µM (active)
14,CC(=O)OCc1ccccc1,20 µM (active)
